Most compounds without a hit are left out; they make up all but 11% or so of the library.
IMPase Li cell = qHTS Assay for Identifying the Cell-Membrane Permeable IMPase Inhibitors: Potentiation with Lithium; CHO-M1 cells, IP1 TR-FRET (IP-One), carbachol + lithium; Potency, µM (titrated, usually from 59.4 µM), most hits filed as inhibitors; 0.35% of 210,000 active; AID 1457, 2008;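 note: IP1 builds up when IMPase is blocked and the TR-FRET signal falls; nearly all actives have a fitted effect of over 50% in size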
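Test compounds were applied to CHO-M1 cells previously cultured for 16–30 h at 2000 per well. A small lithium amount accompanied them; after 30 min at 37C, IP1 was quantified by TR-FRET.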
IMPase cell inh = qHTS Assay for Identifying the Cell-Membrane Permeable IMPase Inhibitors; CHO-M1 cells, IP1 accumulation, HTRF TR-FRET ratio; inhibition (IP1 accumulation), % at 46.1 µM; 120,000 tested, under 10 active; Inositol monophosphatase 1 (Rattus norvegicus), P97697; AID 901, 2007; active = well fitted curve in the direction sought with a large enough effect in the signal ratio, not every such curve was filed as active; inconclusive = small, poorly fitted or top-dose-only effect, or a change in a side signal; inactive = no such curve, though single readings can be large or run the other way; the % refers to the signal ratio;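 note: cells stimulated with carbachol in lithium chloride buffer; higher means more IMPase inhibition seen as more IP1 and lower FRET ratio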
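Seeded CHO-M1 cells were dosed with compound at up to 46 uM, stimulated with carbachol for 30 min, then lysed in IP-One detection reagents. Higher IP1 lowers the TR-FRET signal.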
ALOX12 inhib = qHTS Assay for Inhibitors of 12-hLO (12-human lipoxygenase); Polyunsaturated fatty acid lipoxygenase ALOX12 (Homo sapiens), P18054; purified 12-hLO, xylenol orange hydroperoxide absorbance; Potency, µM (doses to about 57.1 µM), usual class: inhibitors; 0.12% of 150,000 active; AID 1452, 2008; note: nearly all actives have a fitted effect of over 55% in size
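Hydroperoxide output read as Fe(III)-xylenol orange absorbance, 573-to-405 nm ratio, after 30 min reaction with 40 uM arachidonic acid. Enzyme: 150 nM purified human 12hLO, 15 min compound preincubation; 25 mM Hepes pH 7.0, room temperature.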
ALDH1A1 inh = qHTS Assay for Inhibitors of Aldehyde Dehydrogenase 1 (ALDH1A1); Aldehyde dehydrogenase 1A1 (Homo sapiens), P00352; Purified ALDH1A1, NADH fluorescence, propionaldehyde substrate; Potency, µM (doses to about 75.3 µM), hits mostly inhibitors; 7.3% of 220,000 active; active = well fitted inhibition curve with a large enough effect, not every such curve was filed as active; inconclusive = small, poorly fitted or top-dose-only effect, or another doubt; inactive = no such curve, though single readings can be large or run the other way
Target sequence (P00352 whole entry, looked up): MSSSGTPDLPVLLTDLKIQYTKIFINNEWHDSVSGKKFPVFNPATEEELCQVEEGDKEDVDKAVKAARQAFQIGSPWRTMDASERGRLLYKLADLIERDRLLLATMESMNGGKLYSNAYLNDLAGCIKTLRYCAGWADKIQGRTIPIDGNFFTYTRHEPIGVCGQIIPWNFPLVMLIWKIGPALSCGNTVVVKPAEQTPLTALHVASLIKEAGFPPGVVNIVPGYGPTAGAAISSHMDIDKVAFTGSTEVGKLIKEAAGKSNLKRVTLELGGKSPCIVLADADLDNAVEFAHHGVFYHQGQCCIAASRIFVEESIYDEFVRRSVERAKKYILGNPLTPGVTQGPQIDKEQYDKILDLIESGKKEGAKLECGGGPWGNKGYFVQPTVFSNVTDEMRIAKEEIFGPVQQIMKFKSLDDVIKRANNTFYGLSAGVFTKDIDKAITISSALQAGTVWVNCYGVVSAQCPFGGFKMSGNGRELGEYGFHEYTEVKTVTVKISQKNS
HPGD block = qHTS Assay for Inhibitors of HPGD (15-Hydroxyprostaglandin Dehydrogenase) | 15-hydroxyprostaglandin dehydrogenase [NAD(+)] (Homo sapiens), P15428 | purified HPGD, NADH fluorescence kinetic, PGE2 substrate | Potency, µM, most hits filed as inhibitors | 4.3% of 150,000 active | AID 894, 2007; active = well fitted inhibition curve with a large enough effect, not every such curve was filed as active; inconclusive = small, poorly fitted or top-dose-only effect, or another doubt; inactive = no such curve, though single readings can be large or run the other way
Target sequence (P15428 whole entry, looked up): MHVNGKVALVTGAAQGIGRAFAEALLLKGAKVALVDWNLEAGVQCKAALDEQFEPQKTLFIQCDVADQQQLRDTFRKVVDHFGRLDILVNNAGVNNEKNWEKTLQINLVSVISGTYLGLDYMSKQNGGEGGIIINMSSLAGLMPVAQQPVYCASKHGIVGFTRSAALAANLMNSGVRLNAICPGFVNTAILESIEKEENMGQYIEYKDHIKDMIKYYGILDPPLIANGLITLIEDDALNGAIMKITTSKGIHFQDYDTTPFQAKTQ
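NADH formation kinetics: reaction with 30 uM PGE2 and 1 mM NAD+ (final), 20 nM enzyme, Tris-HCl pH 8 with Tween 20, after 15 min compound preincubation at room temperature. Fluorescence change, last versus first of five reads.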
PNC assembly inh = High Content Assay for Compounds that inhibit the Assembly of the Perinucleolar Compartment; PC3M PTB-GFP, PNC prevalence imaging, 16 h; active compounds read low; AID 2417, 2010; 3.1% of 140,000 active; activity change (PNC), negative = inhibition, % at 10 µM;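 active = readout at or below -70, meaning at least 70% loss of cells showing the perinucleolar compartment, a nuclear body marking cancer cells; inconclusive = readout between -30 and a set limit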
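PC3M cells stably expressing PTB-GFP, 750–1000 cells/well, treated 16 h at 37 °C with compound (23 nl of library stock), in duplicate. After paraformaldehyde fixation and Hoechst stain, imaged at 20x; PNC prevalence scored by image analysis.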
Hits are given with their value; ! = not confirmed by another sample; [ ] = remark or other dose. Unless noted, calls come from the whole dose curve; as a rule, active = well fitted curve in the direction sought with a large enough effect; inconclusive = small, poorly fitted or top-dose-only effect, or another doubt; inactive = no such curve, though single readings can be large; an effect the other way counts as inactive or inconclusive.

`COc1ccccc1/C=N/N1C(=O)C2C3C=CC(CC3)C2C1=O` (configuration not stated) gave IMPase Li cell inactive and ALDH1A1 inh 7.08µM.
`CCOc1ccc(NC(=S)N(CCCN2CCOCC2)Cc2cn(C)c3ccccc23)cc1` gave IMPase Li cell inactive, ALOX12 inhib inactive, ALDH1A1 inh 4µM, HPGD block inactive and PNC assembly inh inconclusive.
`FC(F)(F)c1nnc2c(Sc3ccccc3)nc3ccccc3n12` gave IMPase Li cell inactive, IMPase cell inh inactive, ALOX12 inhib inactive, ALDH1A1 inh inactive, HPGD block inactive and PNC assembly inh inactive.
Screening CCOc1ccc(C2c3c(oc4cc(C)c(C)cc4c3=O)C(=O)N2c2ccccn2)cc1 (configuration not stated) returned IMPase cell inh inactive.
`O=C(NCCCN1CCCC1=O)C1CCN(S(=O)(=O)N2CCOCC2)CC1` gave IMPase Li cell inactive, IMPase cell inh inactive, ALOX12 inhib inactive, ALDH1A1 inh inconclusive, HPGD block inactive and PNC assembly inh -83.8.
For Cc1cccc2c1N(CCCOc1ccc(C(C)(C)C)cc1)C(=O)C2=O the results were IMPase Li cell inactive, IMPase cell inh inactive, ALOX12 inhib inactive, ALDH1A1 inh 0.089µM, HPGD block 8.9µM and PNC assembly inh inconclusive.
For Cn1cccc1CC(=O)NNC(=S)Nc1ccccc1Cl the results were IMPase Li cell inactive, ALOX12 inhib inactive, ALDH1A1 inh inconclusive, HPGD block 11.2µM and PNC assembly inh inactive.
Screening COC(=O)[C@@H]1CC[C@H](C)[C@@H](c2ccc(C)cc2)N1C(=O)c1ccc(/C=N\OCC[C@@H]2C=C[C@H](OC(C)=O)[C@H](COC(C)=O)O2)cc1 returned ALDH1A1 inh inactive[13.5 µM].
Screening Cc1ccc(NC(=O)c2ccccc2NC(=O)Cc2ccccc2)cc1 returned IMPase Li cell inactive, ALOX12 inhib inactive, ALDH1A1 inh inactive, HPGD block inactive and PNC assembly inh inconclusive.
COC(=O)c1scc(C)c1N/N=C(\C)c1cc(F)c(Cl)cc1F was read as IMPase Li cell inactive, IMPase cell inh inactive, ALOX12 inhib inactive, ALDH1A1 inh inconclusive, HPGD block inconclusive and PNC assembly inh inconclusive.
For COc1ccc(OC)c(-n2nnnc2SCC(=O)NCc2ccc3c(c2)OCO3)c1 the results were IMPase Li cell inactive, IMPase cell inh inactive, ALOX12 inhib inactive, ALDH1A1 inh 12.6µM, HPGD block inactive and PNC assembly inh inactive.
Screening CN1CCCC[C@@H]1CCN1c2ccccc2Sc2ccc(S(C)=O)cc21 (some centres not stated) returned IMPase Li cell inactive, IMPase cell inh inactive, ALOX12 inhib inactive[11.4 µM], ALDH1A1 inh inactive and HPGD block 3.2µM!.
Screening CCOC(=O)NN1C(=O)c2ccccc2NC1c1ccccc1 (configuration not stated) returned IMPase Li cell inactive, IMPase cell inh inactive, ALOX12 inhib inactive, ALDH1A1 inh inconclusive, HPGD block inconclusive and PNC assembly inh inactive.
`COc1ccc(OCCOc2ccc(C)nc2[N+](=O)[O-])cc1` gave IMPase Li cell inactive, ALOX12 inhib inactive, ALDH1A1 inh inactive, HPGD block inactive and PNC assembly inh inactive.
`O=[N+]([O-])c1cnc(Sc2ccncn2)s1` gave ALDH1A1 inh 3.16µM.
For CC1(C)CC(NC(=O)C23CCC(C)(C(=O)C2=O)C3(C)C)CC(C)(C)N1 (configuration not stated) the results were IMPase Li cell inactive and ALDH1A1 inh inactive.
COC(=O)C1=C(O)/C(=C\c2ccc(CNS(=O)(=O)c3ccccc3)o2)N=C1C was read as IMPase Li cell inactive, ALOX12 inhib inactive, ALDH1A1 inh 32µM, HPGD block inactive and PNC assembly inh inactive.
`Cc1ccc(C(=O)c2ccc(N3CCOCC3)c(F)c2)cc1` gave IMPase Li cell inactive, IMPase cell inh inactive, ALOX12 inhib inactive, ALDH1A1 inh inconclusive, HPGD block 28.2µM and PNC assembly inh inactive.
For Cc1nnc(-c2cnn(-c3ccccc3)c2N)n1Cc1cccc(C(F)(F)F)c1 the results were IMPase Li cell inactive, IMPase cell inh inactive, ALOX12 inhib inactive, ALDH1A1 inh inconclusive, HPGD block 12.6µM and PNC assembly inh inactive.
`Cc1cc2c(cc(C(=O)OCC(=O)NCc3cccs3)n2C(C)C)o1` gave IMPase Li cell inactive, IMPase cell inh inactive, ALOX12 inhib inactive, ALDH1A1 inh 19µM, HPGD block inactive and PNC assembly inh inactive.
Screening Cc1ccc(Cl)cc1NC(=O)Cn1c(=O)n(CCCS(=O)(=O)C2CCCCC2)c(=O)c2ccccc21 returned IMPase cell inh inactive.
For O=C(CSc1nc2ncccc2[nH]1)c1cccc([N+](=O)[O-])c1 the results were IMPase Li cell inactive, IMPase cell inh inactive, ALOX12 inhib inactive, ALDH1A1 inh 8.9µM, HPGD block inconclusive and PNC assembly inh -113.
Screening Cc1ccc(C)c(S(=O)(=O)N=Nc2c(O)[nH]c3ccccc23)c1 returned IMPase Li cell inactive and ALDH1A1 inh 10µM.
For COCCN1C(=O)N[C@@H](c2ccco2)C(C(=O)OC)=C1C the results were IMPase Li cell inactive, ALOX12 inhib inactive[11.4 µM], ALDH1A1 inh inactive[13.5 µM] and HPGD block inactive.
For COc1ccccc1C(=O)C1CCCN(C(=O)c2snnc2C)C1 (configuration not stated) the results were IMPase Li cell inactive and ALDH1A1 inh inactive.
COc1cc(/C=C/C(=O)c2cccc([N+](=O)[O-])c2)cc(OC)c1OC was read as IMPase Li cell inactive, ALOX12 inhib inactive, ALDH1A1 inh 25.1µM, HPGD block inactive and PNC assembly inh inactive.
Fc1cccc(CSc2nc3ncccc3[nH]2)c1 was read as IMPase Li cell inactive, IMPase cell inh inactive, ALOX12 inhib inactive, ALDH1A1 inh inconclusive, HPGD block 18µM and PNC assembly inh inactive.
For OCCN1CCN(c2nc(NCc3ccco3)c3ccccc3n2)CC1 the results were IMPase Li cell inactive, IMPase cell inh inconclusive, ALOX12 inhib inactive, ALDH1A1 inh inconclusive, HPGD block inactive and PNC assembly inh -88.
`c1ccc(-c2n[nH]c3c2oc2ccccc23)cc1` gave IMPase Li cell inactive, ALOX12 inhib inactive[0.00818 µM], ALDH1A1 inh inactive and HPGD block inactive.

Bioassay records from PubChem BioAssay.
